The source of these data is PubChem BioAssay (Tox21).

“And” between values parts separate entries of the source, which are not always exact repeats. Identical values can stand only once. Results filed as inconclusive are left out. The source holds several records for some structures; these can differ, active in one and inactive in another. The source made the active and inactive calls. Unless noted, calls come from the whole dose curve.
% is set by controls: 0 for no effect and ±100 for the full control effect.

A short description of the first assay: qHTS assay for small molecules that induce genotoxicity in human embryonic kidney cells expressing luciferase-tagged ATAD5 - cell viability (AID 651634). Note: nearly all actives have a fitted effect of over 25% in size. Conditions: HEK293T ATAD5-luc cells viability, CellTiter-Fluor, 15.5 h; series mostly up to 83.3 µM; activity, negative = cytotoxicity: at the top concentration. The method in brief:
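HEK293T cells carrying luciferase-tagged ATAD5, 2,000 cells/well, exposed to compound for 15.5 hr at 37C. Viability read as live-cell protease activity by CellTiter-Fluor fluorescence after 30 min at 37C.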
For `CCOP(=S)(OCC)SCCl`, the “activity, negative = cytotoxicity” value is 5.42% (inactive).

As for `CCN[C@@H](C)Cc1cccc(C(F)(F)F)c1`, the “activity, negative = cytotoxicity” value was -14.7% (inactive).

For the compound `CN(C)CCc1c[nH]c2cccc(OP(=O)(O)O)c12`, the “activity, negative = cytotoxicity” value is 4.68% (inactive).

As to `CCN(CC)C1CCCCC1`, the “activity, negative = cytotoxicity” value is 19.4% (inactive).

As to `C[C@H](N)C(=O)c1ccccc1`, the Potency result was “inactive”.

Consider `C=C(Cl)CCl`, for which the “activity, negative = cytotoxicity” value is 14.5% (inactive).

In the case of `N[C@@H](Cc1ccc(Oc2cc(I)c(O)c(I)c2)c(I)c1)C(=O)O`, the “activity, negative = cytotoxicity” value was -5.16% (inactive).

With `Cc1ccc(-c2nc3ccc(C)cn3c2CC(=O)N(C)C)cc1`, the “activity, negative = cytotoxicity” value was 6.38% (inactive).

With `O=[N+]([O-])CCO`, the “activity, negative = cytotoxicity” value was 11.9% [at 95.3 µM] (inactive).

Consider `O=C(Cl)C(Cl)(Cl)Cl`, for which the “activity, negative = cytotoxicity” value was 14.1% [at 95.3 µM] (inactive).

For the compound `CCOC(=O)Nc1cccc(OC(=O)Nc2ccccc2)c1`, the “activity, negative = cytotoxicity” value was -2.33% (inactive).

Turning to `CCOc1cc(OP(=S)(OC)OC)nc(CC)n1`, the “activity, negative = cytotoxicity” value was 11% (inactive).

As to `S=C=S`, the Potency entry was “inactive”.

Consider `O=P(O)(O)c1ccccc1`, for which the “activity, negative = cytotoxicity” value was -11.1% (inactive).

As to `N#CC(Br)(Br)C(N)=O`, the “activity, negative = cytotoxicity” value was 16% (inactive).

Regarding `COC(=O)c1ccc(CBr)cc1`, the “activity, negative = cytotoxicity” value is -5.24% [at 95.3 µM] (inactive).

Consider `COP(=O)(OC)O/C(C)=C/C(=O)N(C)C`, for which the “activity, negative = cytotoxicity” value is 9.18% [at 95.3 µM] (inactive).

For the compound `CC(C)N(Cc1ccccc1)C(=O)C(C)(C)C`, the “activity, negative = cytotoxicity” value was 16.6% (inactive).

As for `CCCC(C)(COC(N)=O)COC(N)=O`, the Potency entry was “inactive”.

For `CCOP(=O)(CN(CCO)CCO)OCC`, the “activity, negative = cytotoxicity” value was 13.3% (inactive).

In the case of `CC(C)(C)c1cc(O)ccc1O`, the Potency entry is “inactive”.

For `N#CN=C1SCCN1Cc1ccc(Cl)nc1`, the “activity, negative = cytotoxicity” value is 14.3% (inactive).

`CCNP(=S)(OC)O/C(C)=C/C(=O)OC(C)C` (stereo not drawn): the “activity, negative = cytotoxicity” value was 12% (inactive).

For the compound `Clc1ccc(C(Cl)(Cl)Cl)cn1`, the “activity, negative = cytotoxicity” value is -5.62% (inactive).

Consider `O=c1[nH]oc2c1CCNC2`, for which the “activity, negative = cytotoxicity” value was -9.58% (inactive).

On to `Clc1cc2c(cc1Cl)Oc1cc(Cl)c(Cl)cc1O2`, for which the activity, negative = cytotoxicity was 15.1% [at 0.33 µM] (inactive).

Turning to `C#CCOC(=O)/C=C(C)/C=C/CC(C)CCCC(C)C` (stereo not drawn), the “activity, negative = cytotoxicity” value is 12.4% (inactive).

Consider `CN1COCN(Cc2cnc(Cl)s2)/C1=N\[N+](=O)[O-]`, for which the “activity, negative = cytotoxicity” value was -4.1% (inactive).

In the case of `ClC1=C(Cl)C2(Cl)C(CBr)CC1(Cl)C2(Cl)Cl` (stereo not drawn), the Potency entry was “inactive”.

As to `C=CC=O`, the “activity, negative = cytotoxicity” value is 17.9% [at 95.3 µM] (inactive).

Take `COC(=O)c1ccccc1CS(=O)(=O)NC(=O)Nc1nc(OC)cc(OC)n1`: the “activity, negative = cytotoxicity” value is 16.8% (inactive).

For the compound `COC1=CC(=O)O[C@@H](/C=C/c2ccccc2)C1`, the “activity, negative = cytotoxicity” value is 12% [at 95.3 µM] (inactive).

Consider `CC(C)c1ccc(O)cc1`, for which the “activity, negative = cytotoxicity” value was 23.1% (inactive).

In the case of `CCCCS(=O)(=O)Cl`, the “activity, negative = cytotoxicity” value was 9.51% (inactive).

Turning to `CCC(C(N)=O)N1CCCC1=O` (stereo not drawn), the “activity, negative = cytotoxicity” value was 17.7% (inactive).

Regarding `CC(C)C(C)(N)C#N` (stereo not drawn), the “activity, negative = cytotoxicity” value is 13.6% (inactive).

`N#CN`: the Potency result was “inactive”.

In the case of `COc1cc(CCN)cc(OC)c1OC`, the “activity, negative = cytotoxicity” value was 13.1% [at 95.3 µM] (inactive).

The nature of the next assay: qHTS assay for small molecule disruptors of the mitochondrial membrane potential - cell viability (AID 720634).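 For activity change, negative = cytotoxicity: human HepG2 liver cancer cells.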 Note: nearly all actives have a fitted effect of over 20% in size. Note: potency is the fitted concentration of half-maximal effect. Conditions: HepG2 viability, ATP luminescence (CellTiter-Glo), 1 h; series mostly up to 83.2 µM; activity change, negative = cytotoxicity: at the top concentration. A digest of the protocol: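 HepG2 cells, 2,000 per well, attached overnight, then treated 1 hr at 37 C, 5% CO2. Viability read as ATP by CellTiter-Glo luminescence after 30 min at room temperature. Read in the same wells as the m-MPI membrane-potential dye assay.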
A general note: In qHTS, concentration-response curves come from the screen itself.
Turning to `CCOP(=S)(OCC)SCCl`, the “activity change, negative = cytotoxicity” value was -12.8% (inactive).

Consider `CCN[C@@H](C)Cc1cccc(C(F)(F)F)c1`, for which the “activity change, negative = cytotoxicity” value is 2.46% (inactive).

As to `CN(C)CCc1c[nH]c2cccc(OP(=O)(O)O)c12`, the “activity change, negative = cytotoxicity” value is 0.242% (inactive).

For `CCN(CC)C1CCCCC1`, the “activity change, negative = cytotoxicity” value was 22.3% (inactive).

On to `C[C@H](N)C(=O)c1ccccc1`, for which the Potency result was “inactive”.

Turning to `C=C(Cl)CCl`, the “activity change, negative = cytotoxicity” value is 2.02% (inactive).

Take `N[C@@H](Cc1ccc(Oc2cc(I)c(O)c(I)c2)c(I)c1)C(=O)O`: the “activity change, negative = cytotoxicity” value was 3.67% (inactive).

As to `O=C(Cl)C(Cl)(Cl)Cl`, the “activity change, negative = cytotoxicity” value was 9.92% [at 95.3 µM] (inactive).

As to `CCOc1cc(OP(=S)(OC)OC)nc(CC)n1`, the “activity change, negative = cytotoxicity” value was -9.6% (inactive).

As to `S=C=S`, the Potency entry was “inactive”.

Regarding `O=P(O)(O)c1ccccc1`, the “activity change, negative = cytotoxicity” value is 1.34% (inactive).

As for `COC(=O)c1ccc(CBr)cc1`, the “activity change, negative = cytotoxicity” value was -4.94% [at 95.3 µM] (inactive).

On to `CC(C)N(Cc1ccccc1)C(=O)C(C)(C)C`, for which the “activity change, negative = cytotoxicity” value is -12.5% (inactive).

Take `CCCC(C)(COC(N)=O)COC(N)=O`: the Potency result was “inactive”.

As to `CCOP(=O)(CN(CCO)CCO)OCC`, the “activity change, negative = cytotoxicity” value is -5.12% (inactive).

As to `CC(C)(C)c1cc(O)ccc1O`, the Potency entry was “inactive”.

`N#CN=C1SCCN1Cc1ccc(Cl)nc1`: the “activity change, negative = cytotoxicity” value is 7.66% (inactive).

`O=C1C2CC=CCC2C(=O)N1SC(Cl)(Cl)Cl` (stereo not drawn): the Potency is 29.8 µM (active) and inactive and 60.1 µM (active).

For the compound `Clc1ccc(C(Cl)(Cl)Cl)cn1`, the “activity change, negative = cytotoxicity” value is 20.6% (inactive).

For `Clc1cc2c(cc1Cl)Oc1cc(Cl)c(Cl)cc1O2`, the activity change, negative = cytotoxicity is 5.89% [at 0.33 µM] (inactive).

As for `C#CCOC(=O)/C=C(C)/C=C/CC(C)CCCC(C)C` (stereo not drawn), the “activity change, negative = cytotoxicity” value is -10.5% (inactive).

Consider `CN1COCN(Cc2cnc(Cl)s2)/C1=N\[N+](=O)[O-]`, for which the “activity change, negative = cytotoxicity” value was 8.11% (inactive).

Turning to `ClC1=C(Cl)C2(Cl)C(CBr)CC1(Cl)C2(Cl)Cl` (stereo not drawn), the Potency entry is “inactive”.

On to `c1cncc([C@@H]2CCCCN2)c1`, for which the “activity change, negative = cytotoxicity” value was 11.3% (inactive).

In the case of `COC(=O)c1ccccc1CS(=O)(=O)NC(=O)Nc1nc(OC)cc(OC)n1`, the “activity change, negative = cytotoxicity” value was 12.1% (inactive).

`COC1=CC(=O)O[C@@H](/C=C/c2ccccc2)C1`: the “activity change, negative = cytotoxicity” value is -5.49% [at 95.3 µM] (inactive).

As for `CC(C)c1ccc(O)cc1`, the “activity change, negative = cytotoxicity” value was 7.85% (inactive).

Regarding `CCCCS(=O)(=O)Cl`, the “activity change, negative = cytotoxicity” value was 10.3% (inactive).

For the compound `CCC(C(N)=O)N1CCCC1=O` (stereo not drawn), the “activity change, negative = cytotoxicity” value is -1.85% (inactive).

With `CC(C)C(C)(N)C#N` (stereo not drawn), the “activity change, negative = cytotoxicity” value was 10% (inactive).

`N#CN`: the Potency entry was “inactive”.

Take `COc1cc(CCN)cc(OC)c1OC`: the “activity change, negative = cytotoxicity” value is -8.51% [at 95.3 µM] (inactive).

The nature of the next assay: qHTS assay for small molecule disruptors of the mitochondrial membrane potential (AID 720635; active = well fitted inhibition curve with a large enough effect in the signal ratio in the repeat runs; the % refers to the signal ratio; note: potency is the fitted concentration of half-maximal effect). Conditions: HepG2 mitochondrial membrane potential, Mito-MPS dye ratio; series mostly up to 83.2 µM; ratio activity, negative = MMP loss: at the top concentration. A digest of the protocol:
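HepG2 cells exposed to compound 1 hr at 37C, then Mito-MPS dye 30 min. Ratio read of aggregate (540/590 nm) versus monomer (490/535 nm) fluorescence.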
For the compound `CCOP(=S)(OCC)SCCl`, the “ratio activity, negative = MMP loss” value was -14.5% (inactive).

On to `CCN[C@@H](C)Cc1cccc(C(F)(F)F)c1`, for which the “ratio activity, negative = MMP loss” value is 24.4% (inactive).

In the case of `CN(C)CCc1c[nH]c2cccc(OP(=O)(O)O)c12`, the “ratio activity, negative = MMP loss” value was 3.98% (inactive).

As to `C[C@H](N)C(=O)c1ccccc1`, the Potency result is “inactive”.

Take `C=C(Cl)CCl`: the “ratio activity, negative = MMP loss” value was 8.52% (inactive).

Turning to `N[C@@H](Cc1ccc(Oc2cc(I)c(O)c(I)c2)c(I)c1)C(=O)O`, the “ratio activity, negative = MMP loss” value was -29.6% (inactive).

For `Cc1ccc(-c2nc3ccc(C)cn3c2CC(=O)N(C)C)cc1`, the “ratio activity, negative = MMP loss” value is -8.32% (inactive).

Consider `O=C(Cl)C(Cl)(Cl)Cl`, for which the “ratio activity, negative = MMP loss” value was -12.9% [at 95.3 µM] (inactive).

Regarding `CCOC(=O)Nc1cccc(OC(=O)Nc2ccccc2)c1`, the Potency was 9.69 µM (active).

In the case of `S=C=S`, the “ratio activity, negative = MMP loss” value is -12% (inactive).

In the case of `O=P(O)(O)c1ccccc1`, the “ratio activity, negative = MMP loss” value was 20.4% (inactive).

As for `COC(=O)c1ccc(CBr)cc1`, the “ratio activity, negative = MMP loss” value is -22.8% [at 95.3 µM] (inactive).

Turning to `CCCC(C)(COC(N)=O)COC(N)=O`, the “ratio activity, negative = MMP loss” value was 19.5% (inactive).

`CCOP(=O)(CN(CCO)CCO)OCC`: the “ratio activity, negative = MMP loss” value was 20.7% (inactive).

In the case of `CC(C)(C)c1cc(O)ccc1O`, the Potency entry was “inactive and 22.1 µM (active)”.

Consider `N#CN=C1SCCN1Cc1ccc(Cl)nc1`, for which the “ratio activity, negative = MMP loss” value was 17.4% (inactive).

With `O=C1C2CC=CCC2C(=O)N1SC(Cl)(Cl)Cl` (stereo not drawn), the Potency was 8.41 µM (active) and 43.1 µM (active) and 8.49 µM (active).

With `ClC1=C(Cl)C2(Cl)C(CBr)CC1(Cl)C2(Cl)Cl` (stereo not drawn), the Potency is 27.3 µM (active).

Regarding `COC1=CC(=O)O[C@@H](/C=C/c2ccccc2)C1`, the “ratio activity, negative = MMP loss” value was 9.58% [at 95.3 µM] (inactive).

With `CCCCS(=O)(=O)Cl`, the “ratio activity, negative = MMP loss” value is -10.5% (inactive).

Consider `CCC(C(N)=O)N1CCCC1=O` (stereo not drawn), for which the “ratio activity, negative = MMP loss” value is -19.1% (inactive).

With `N#CN`, the Potency entry was “inactive”.

As to `COc1cc(CCN)cc(OC)c1OC`, the “ratio activity, negative = MMP loss” value is 15.8% [at 95.3 µM] (inactive).
